Laboratory results: PubChem BioAssay (NCATS)
Records with an inconclusive call do not appear. Activity calls are given as the source filed them. Calls follow the shape of the dose curve; as a rule, active = well fitted inhibition curve with a large enough effect; inconclusive = small, poorly fitted or top-dose-only effect; inactive = flat fitted curve, though single readings scatter.

What was measured:
Test in all cases: Cytotoxic Profiling of Annotated Libraries Using Quantitative High-Throughput Screening (AID 1296008); also: nearly all actives have a fitted effect of over 60% in size
Details in all cases: Five cell lines viability, CellTiter-Glo ATP luminescence, 48-72 h; max response: hits give low values
CRL-7250 = normal cell line; test system: CRL-7250
Outline: (§1)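 Cells exposed to compounds for 48 or 72 hr at 37 degrees Celsius. Viability read as ATP-coupled luminescence with CellTiter-Glo after 10 min at room temperature.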

HEK293 = test system: HEK293
Outline: as §1

HaCat = test system: HaCat
Outline: as §1

KB-3-1 = test system: KB-3-1
Outline: as §1
% is scaled to controls: 0 for no effect and ±100 for the full control effect; potency is read from the fitted curve at half-maximal effect.

C/C=C(\C)C(=O)O[C@@H]1CC2[C@@H](CC=C3C[C@@H](O[C@H]4C[C@H](OC)[C@H](O[C@H]5C[C@H](OC)[C@H](O[C@@H]6O[C@H](C)[C@@H](O[C@H]7C[C@H](OC)[C@H](O[C@@H]8O[C@H](CO)[C@@H](O)[C@H](O)[C@H]8O)[C@@H](C)O7)[C@H](OC)[C@H]6O)[C@@H](C)O5)[C@@H](C)O4)CC[C@@]32C)[C@@]2(O)CC[C@H](C(C)=O)[C@@]12C (some centres undefined)
inactive: max response (CRL-7250) 3.18% | max response (HEK293) -3.44% | max response (HaCat) -4.54% | max response (KB-3-1) 8.46%

CCC1C(=O)N(C)c2cnc(Nc3ccc(C(=O)NC4CCC(N5CCN(CC6CC6)CC5)CC4)cc3OC)nc2N1C(C)C (centres undefined)
active: Potency (CRL-7250) 4610 nM | Potency (HEK293) 5.8 nM | Potency (HaCat) 36.6 nM | Potency (KB-3-1) 5.2 nM

C=C(C(=O)O)C1CC(O)C2(C)CCCC(=C)C2C1 (centres undefined)
inactive: max response (CRL-7250) -4.23% | max response (HEK293) 0.173% | max response (HaCat) -8.7% | max response (KB-3-1) -0.72%

COc1ccc(C(O)C(C)OC2OC(CO)C(O)C(O)C2O)cc1 (centres undefined)
inactive: max response (CRL-7250) -9.11% | max response (HEK293) 0.525% | max response (HaCat) 1.16% | outcome (KB-3-1)

OC[C@H]1O[C@@H](O[C@H]2[C@H](OCc3ccccc3)O[C@H](CO[C@@H]3OC[C@@H](O)[C@H](O)[C@H]3O)[C@@H](O)[C@@H]2O)[C@H](O)[C@@H](O)[C@@H]1O
inactive: max response (CRL-7250) -6.77% | max response (HEK293) 0.36% | max response (HaCat) -3.65% | max response (KB-3-1) 4.93%

C=C(C)C1CCC2(C(=O)O)CCC3(C(=O)O)C(CCC4C5(C)CCC(O)C(C)(C(=O)O)C5CCC43C)C12 (centres undefined)
inactive: outcome (CRL-7250) | max response (HEK293) 3.45% | max response (HaCat) 3.2% | max response (KB-3-1) -7.04%

C[C@@H]1O[C@@H](O[C@@H]2[C@@H](O[C@@H]3O[C@@H](C)[C@H](O[C@@H]4OC[C@H](O)[C@H](O[C@@H]5OC[C@@H](O)[C@H](O)[C@H]5O)[C@H]4O)[C@@H](O[C@@H]4OC[C@](O)(CO)[C@H]4O)[C@H]3O)[C@H](OC(=O)[C@]34CCC(C)(C)C[C@H]3C3=CCC5[C@@]6(C)C[C@H](O)[C@H](O[C@@H]7O[C@H](CO[C@@H]8OC[C@H](O)[C@H](O)[C@H]8O)[C@@H](O)[C@H](O)[C@H]7O)C(C)(C)C6CC[C@@]5(C)[C@]3(C)C[C@H]4O)OC[C@H]2O)[C@H](O)[C@H](O)[C@H]1O (some centres undefined)
inactive: outcome (CRL-7250) | max response (HEK293) 0.0429% | max response (HaCat) 0.757% | max response (KB-3-1) 9.59%

O=C(Nc1ccc(S(=O)(=O)Nc2nccs2)cc1)C(c1ccccc1)c1ccccc1
inactive: max response (CRL-7250) -0.59% | max response (HEK293) -0.0195% | max response (HaCat) -1.59% | max response (KB-3-1) 5.78%

C=C1CN(Cc2ccc(C(=O)Nc3ccccc3N)cc2)C(=O)c2ccccc21
active: Potency (CRL-7250) 2060 nM | Potency (HEK293) 1460 nM | Potency (HaCat) 5800 nM | Potency (KB-3-1) 1840 nM

C[C@@H](O)[C@H](NC(=O)c1ccc(C#Cc2ccc(CN3CCOCC3)cc2)cc1)C(=O)NO
inactive: max response (CRL-7250) -14.3% | max response (HEK293) -16.7% | max response (HaCat) -21.7% | outcome (KB-3-1)

Cc1cc(Cl)ccc1COc1ccnn1-c1cc(C(=O)O)ccn1
inactive: max response (CRL-7250) 0.791% | max response (HEK293) -13.3% | max response (HaCat) -5.14% | outcome (KB-3-1)

COCCOc1ccc(N2CCN(CCn3ncc4c3nc(N)n3nc(-c5ccco5)nc43)CC2)cc1
inactive: outcome (CRL-7250) | max response (HEK293) -9.01% | max response (HaCat) 2.38% | max response (KB-3-1) -29.2%

CC1=CC(=O)CC(C)(C)C1/C=C/C(C)O[C@@H]1O[C@H](CO)[C@@H](O)[C@H](O)[C@H]1O[C@@H]1OC[C@](O)(CO)[C@H]1O (some centres undefined)
inactive: max response (CRL-7250) -0.149% | max response (HEK293) 1.02% | max response (HaCat) 4.57% | max response (KB-3-1) 2.75%

COc1ccc(/C=C\C(=O)O)c(O[C@@H]2O[C@H](CO)[C@@H](O)[C@H](O)[C@H]2O)c1
inactive: outcome (CRL-7250) | max response (HEK293) -0.642% | max response (HaCat) -1.35% | outcome (KB-3-1)

CC(/C=C/C1=CC2=CC(=O)C(C)(O)C(O)C2=CO1)=C\C(C)CCO (centres undefined)
inactive: max response (CRL-7250) -1.14% | max response (HEK293) -3.02% | max response (HaCat) -24.3% | max response (KB-3-1) 4.06%

CC(=O)OC[C@H]1O[C@H](O[C@]2(CO)O[C@H](CO)[C@@H](OC(=O)/C=C/c3ccccc3)[C@@H]2O)[C@H](O)[C@@H](O)[C@@H]1O
inactive: max response (CRL-7250) -26.1% | max response (HEK293) 2.62% | max response (HaCat) -2.48% | outcome (KB-3-1)
